Activity calls are given as the source filed them. How the calls were made is not given here. Where only a bound is given, the exact number is not on record here.
Potency means the concentration at half of the fitted maximal effect.

In the assay the test system is HIV-1 nucleocapsid protein NCp7 (binding to TG oligonucleotide). Briefly: HIV Nucleocapsid (AID 346).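 Further: potency is for inhibitors that block NC binding and lower polarization.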 To be noted: HIV-1 NC / fluorescein-TGTGTGTG probe, fluorescence polarization. The essentials: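 10 nM TG4xF probe with 100 nM nucleocapsid protein in high-salt Hepes pH 7.5 (250mM NaCl) containing 1uM ZnCl2 and reducing agents. Compound inhibition of binding was read as fluorescein polarization after 1 hr at room temperature.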
For the molecule `COc1ccc(Oc2ncc3nc(C)c(=O)n(C)c3n2)cc1`, the Potency was > 20 µM (inactive).
Regarding `CN(C)c1ncc2nc(-c3cc(F)cc(F)c3)c(=O)n(CCc3ccccc3)c2n1`, the Potency is > 20 µM (inactive).
In the case of `COc1cccc(Nc2ncc3nc(-c4ccc(F)cc4)c(=O)n(CCC#N)c3n2)c1`, the Potency was > 4 µM (inactive).
Consider `COc1ccc(NC(=O)N2CCCC3(CCN(C(=O)c4cccn4C)CC3)C2)cc1`, for which the Potency was > 4 µM (inactive).
On to `O=C(c1ccncc1)N1CCC[C@@]2(CCN(c3cccc(-c4ccccc4)c3)C2)C1`, for which the Potency was > 20 µM (inactive).
With `Cc1ccccc1-c1ccc2ncnc(NC3CC3)c2c1` the figure was > 20 µM (inactive).
For `COc1ccc2[nH]cc(CCNc3cc(-c4ccoc4)ncn3)c2c1`, the Potency was > 20 µM (inactive).
With `CN(C)c1ncc2nc(-c3ccccc3)c(=O)n(Cc3cccs3)c2n1` the figure was > 20 µM (inactive); with `O=C(c1cccc(F)c1)N1CCC2(CC1)CN(c1ccccc1)C2`, > 20 µM (inactive); with `COc1ccc2[nH]cc(CCNc3cc(-c4ccccc4OC)ncn3)c2c1`, > 20 µM (inactive).
With `CCNc1ncc2nc(-c3ccc(OC)cc3)c(=O)n(-c3ccc(OC)cc3)c2n1` the figure was > 4 µM (inactive).
With `COc1cccc(Nc2ncc3nc(C)c(=O)n(-c4ccccc4)c3n2)c1` the figure was > 20 µM (inactive); with `COc1ccc(CNc2ncncc2-c2ccccc2C)c(OC)c1`, > 20 µM (inactive); with `O=C(c1cccc(F)c1)N1CCC[C@@]2(CCN(C(c3ccccc3)c3ccccc3)C2)C1`, > 20 µM (inactive).
With `COc1ccc(CNc2ncnc3ccc(-c4cccc(C#N)c4)cc23)c(OC)c1`, the Potency was > 20 µM (inactive).
Regarding `N#Cc1cccc(-c2ccc3ncnc(NC4CCNCC4)c3c2)c1`, the Potency was > 20 µM (inactive).
Turning to `Cc1noc(C)c1-c1cc(Nc2ccc(F)cc2)ncn1`, the Potency is > 20 µM (inactive).
Consider `O=C(c1csnn1)N1CCC[C@@]2(CCN(c3ccccn3)C2)C1`, for which the Potency is > 20 µM (inactive).
In the case of `c1cncc(-c2nc(-n3ccnc3)c3ccccc3n2)c1`, the Potency is > 20 µM (inactive).
Take `COCCn1c(=O)c(-c2ccc(OC)cc2)nc2cnc(Nc3cccc(OC)c3)nc21`: the Potency is 8.97 µM (active).
With `COCC(=O)N1CCC2(CC1)CCN(c1cccc(-c3ccccc3)c1)CC2` the figure was > 20 µM (inactive); with `O=C(Nc1ccccc1)N1CCC2(CC1)CCN(C(=O)c1cccc(F)c1)CC2`, > 20 µM (inactive).
With `O=C(c1ccncc1)N1CCC[C@@]2(CCN(Cc3ccncc3)C2)C1` the figure was > 20 µM (inactive).
`Cc1ccccc1-c1cncnc1NCc1cccnc1`: the Potency is > 20 µM (inactive).
As for `Cc1ccccc1-c1cncnc1NCCN1CCOCC1`, the Potency is > 20 µM (inactive).

The values are drawn from PubChem BioAssay (NCATS).
